HCMV inh: qHTS Assay for inhibitors of the human cytomegalovirus (HCMV); HFF cells, HCMV-luciferase reporter, 72 h; hits give low values; activity change, negative = inhibition, % at 57.5 µM; 410,000 tested, 4.5% active; AID 1259415, 2018; in the data active = activity change below about -60%; inconclusive = no clear call, values can overlap the other calls; inactive = above about -39%
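Inhibition of viral replication was scored as loss of reporter luminescence in HFFs infected with HCMV-luciferase (MOI 1 PFU/cell) for 72 h; compounds tested at 2 doses, normalized to buffer and Salinomycin controls.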
VACV Venus inh: qHTS for Stage-Specific Inhibitors of Vaccinia Orthopoxvirus: Venus Reporter Primary qHTS. Vaccinia virus Venus reporter expression, fluorescence. Potency, µM (titrated, usually from 36.5 µM), inactives show at the highest dose activity change, negative = inhibition, usual class: inhibitors. 330,000 tested, 0.46% active. AID 720580, 2013; calls by dose curve; tested in A549 cells; also: potency is read from the fitted curve at half-maximal effect; nearly all actives have a fitted effect of over 30% in size
MARV entry inh: qHTS for inhibitors of binding or entry into cells for Marburg Virus | Potency, µM (top dose mostly 37.8 µM), inactives show top-dose activity change, negative = inhibition, usual class: inhibitors | AID 540276, 2011 | 300,000 tested, 1.8% active | Marburg virus pseudotyped entry inhibition, cell reporter; calls by dose curve; tested in HEK293 cells; also: potency is read from the fitted curve at half-maximal effect
VACV mCherry inh: qHTS for Stage-Specific Inhibitors of Vaccinia Orthopoxvirus: mCherry Reporter Primary qHTS. Vaccinia virus mCherry reporter infection, fluorescence. Potency, µM (titrated, usually from 36.5 µM), without a hit: at the highest dose activity change, negative = inhibition, most hits filed as inhibitors. 310,000 tested, 0.63% active; calls by dose curve; tested in A549 cells; also: potency is read from the fitted curve at half-maximal effect; nearly all actives have a fitted effect of over 35% in size
Lassa entry inh: qHTS for Inhibitors of binding or entry into cells for Lassa Virus; Lassa virus pseudotype entry inhibition, cell reporter; Potency, µM (doses to about 37.9 µM), without a hit: top-dose activity change, negative = inhibition, most hits filed as inhibitors; 300,000 tested, 1.2% active; calls by dose curve; tested in HEK293 cells; also: potency is read from the fitted curve at half-maximal effect; nearly all actives have a fitted effect of over 50% in size
FMDV antiviral: High Throughput Screening for Foot and Mouth Disease Virus Antivirals. FMDV antiviral cell-based qHTS. Potency, µM (highest dose often 57.9 µM), inactives show top-dose activity change, negative = inhibition, actives largely listed as inhibitors. 410,000 tested, 1.2% active. AID 1159524, 2015; calls by dose curve; tested in HEK293T cells; also: read-out not given here; potency is read from the fitted curve at half-maximal effect; nearly all actives have a fitted effect of over 45% in size
* marks the source's active call; other numbers are inactive results; i = inactive; ? = inconclusive; / = not tested or not shown; + = active, no number; ! = not confirmed by another sample; [ ] = dose if it differs, or a comment. Hits are enriched below; roughly 6.5% of the tested compounds scored in any of these assays. % is scaled to controls: 0 for no effect and ±100 for the full control effect.

SMILES	HCMV inh	VACV Venus inh	MARV entry inh	VACV mCherry inh	Lassa entry inh	FMDV antiviral
COc1cc([N+](=O)[O-])ccc1NC(=O)N1CCC2(CC1)Nc1ccccc1-n1cccc12	11	-20%	/	-14%	-1%[46.1 µM]	-17%
CCOC(=O)[C@H](c1ccccc1)N1CCN(c2ccc(OC)cc2)CC1	/	/	1%	/	/	/
COc1cc2c(NC3CCN(C)CC3)nc(N3CCCN(C)CC3)nc2cc1OCCOCCN1CCCC1	/	-10%	/	-10%	/	/
O=C(N/N=C/C=C/c1ccccc1)c1cc2c(ccc3ccccc32)o1	?	-6%	4.5µM*	/	7.9µM*	?
COc1ccccc1OC(C)C(=O)Nc1ccc(-c2nc3ccccc3s2)cc1 (configuration not stated)	-17	-8%	?	i	1%[46.1 µM]	14%
C[C@@H](NC(=O)[C@@H]1[C@@H](CO)[C@@H]2Cn3c(cccc3=O)[C@@H]2N1C(=O)C1CC1)c1ccccc1	1	/	/	/	/	/
Cc1ccc(C)c(CN2CCC(CNC(=O)c3cc4ccc5cccnc5c4[nH]3)CC2)c1	?	-19%	/	?	-9%[46.1 µM]	-5%
O=C(NCc1cccnc1)c1ccc(COc2ccccc2Br)cc1	-76*	-21%	?	i	?	?
O=C1C(C2=C(O)c3ccccc3C2=O)=Nc2ccccc21	-78*	/	?	/	?	24%
O=C(c1ccc(F)cc1)C1CCN(CCn2c(=O)[nH]c3ccccc3c2=O)CC1	-39	-19%	11µM*	-1%	0%	-14%
COc1ccc(N(C(=O)c2snc(C(N)=O)c2N)C(C(=O)NC2CCCC2)c2ccco2)cc1 (configuration not stated)	-38	-11%	?	-3%	-27%[46.1 µM]	-5%
CCN=C1S/C(=C\c2ccc(O)c(OCC)c2)C(=O)N1CC	-6	?	?	?	13µM*	-8%
CCN(CC)CCNC(=O)c1ccc(NC(=O)c2cn(-c3ccccc3)nc2-c2cccs2)cc1	-98*	/	/	/	/	-22%
COc1ccccc1NC(=O)N(Cc1ccco1)C1CCN(C(C)=O)CC1	60	-11%	/	-6%	?	-2%
COc1ccccc1-c1c(C)nn2c(-c3ccccc3)cc(-c3ccccc3)nc12	-28	-9%	?	-12%	-1%[46.1 µM]	-22%
O=C(NCCS(=O)(=O)N1CCN(c2ccccc2F)CC1)C(c1ccccc1)c1ccccc1	-28	-13%	/	-17%	-13%[46.1 µM]	-10%
C=N[C@@H](C(=O)N[C@@H]1C(=O)N2[C@@H]1SC(C)(C)[C@@H]2C(=O)O)c1ccccc1	/	-8%	/	-9%	/	6%
NC(=O)Cc1nc(-c2ccc([N+](=O)[O-])cc2)cs1	-93*	-9%	-1%[46.1 µM]	-14%	1%[46.1 µM]	-3%
O=C(c1cc2ccc3cccnc3c2[nH]1)N1CCN(c2ccccc2)CC1	-8	-3%	/	-18%	29%[46.1 µM]	7%
O=C(COC(=O)c1ccc(F)c([N+](=O)[O-])c1)NC(=O)NCc1ccccc1	-12	-18%	?	-2%	?	32µM*
CC1(C(=O)Nc2ccc(Cl)c(Cl)c2)CCN1Cc1ccccc1OC(F)F (configuration not stated)	122	-24%	/	i	/	32µM*
Oc1c(Br)cc(/C=N/Nc2ccc(Cl)nn2)cc1Br	-15	-9%	9%	-15%	0%	-11%
Cc1ccc(C)c(N2CCN(CCCNC(=O)CCC(=O)N3CCOc4ccc(Cl)cc43)CC2)c1	-83*	/	/	/	/	/
NC(=O)NC(=O)C(c1ccccc1)N1CCN(S(=O)(=O)Cc2ccccc2)CC1 (configuration not stated)	-88*	-5%	0%	-2%	-2%	-1%
COc1ccc(Cl)cc1NC(=O)c1cnc(N2CCCCC2)c2ccccc12	-8	-5%	/	-7%	-19%[46.1 µM]	-26%
SMILES	HCMV inh	VACV Venus inh	MARV entry inh	VACV mCherry inh	Lassa entry inh	FMDV antiviral
COc1ccc(C(=O)NCC2Cc3cccc(-c4ccc(S(C)(=O)=O)cc4)c3O2)c(OC)n1 (configuration not stated)	/	-1%	/	-8%	/	-15%
O=C1N=C(O)CN1/N=C/C1C=CC(c2ccc([N+](=O)[O-])cc2)O1 (configuration not stated)	/	/	16%	/	/	/
C=C1C(=O)[C@@]23C[C@H]4[C@@H]5[C@@]6(C)CCC[C@@]57[C@@H]2[C@@H](O)[C@@H]1C[C@H]3[C@H]7N4C6	-77*	?	/	?	/	25µM*
COC(=O)c1ccc(NC(=O)C2CCN(S(=O)(=O)c3ccc4c(c3)CCCN4C(C)=O)CC2)cc1	-28	-8%	/	-5%	-13%[46.1 µM]	?
CC(=O)Nc1ccc(Nc2cc(C)nc3c(-c4ccccc4)cnn23)cc1	-92*	?	?	?	?	?
CC(=O)c1sc(N/N=C\c2c(O)ccc3ccccc23)nc1C	-75*	25%	?	?	?	-6%
CC(C)N1C/C(=C/c2ccsc2)C(=O)/C(=C/c2ccsc2)C1	-85*	-9%	?	-18%	4µM*	16µM*
COc1ccccc1-n1cnnc1SCC(=O)Nc1cccc(S(=O)(=O)N2CCCCC2)c1	-68*	/	1%	/	4%	/
CCNc1nc(NCC)n2c(SC(C(=O)Nc3cc(Cl)cc(Cl)c3)c3ccccc3)nnc2n1 (configuration not stated)	-101*	4%	21%	-9%	-2%	-1%
C#CCOCCOCCOCCNc1nc(N2CCN(C(=O)CCCCCCCCCCNC(=O)[C@H]([C@@H](C)CC)n3cc(CCCCCN)nn3)CC2)nc(N2CCN(C(=O)CCCCCCCCCCNC(=O)[C@@H]([C@H](C)O)n3cc(C)nn3)CC2)n1	/	11µM*	/	?	/	?
Fc1ccccc1-c1nnc2ccc3ccccc3n12	46	-16%	2%[46.1 µM]	i	9%[46.1 µM]	-17%
O=C(NCc1ccccn1)Nc1cc(Cl)ccc1Cl	-67*	/	/	/	/	8%
CC(=O)Nc1ccc(NC(=O)C2Cc3c(-c4cccc(F)c4)ccnc3O2)cc1 (configuration not stated)	-21	-9%	/	22%	/	-2%
CC1CCc2c(nc3sc4c(c3c2N)CCCC4)C1 (configuration not stated)	?	?	11µM*	-20%	-27%[46.1 µM]	-8%
O=C(CSc1nncn2c1cc1sccc12)Nc1ccccc1C(F)(F)F	-73*	-4%	/	-6%	8%[46.1 µM]	-11%
C=CCNC(=S)/N=c1/ccccn1CC	-98*	-10%	-8%	i	8%	-6%
CCC1=[N+](CC(=O)c2ccc(C)cc2)CCn2c(C)ccc21	-63*	-23%	-2%	?	0%	-23%
CCN1C(C(=O)c2ccccc2)=C(OC(=O)COc2ccc(OC)cc2)c2ccccc2S1(=O)=O	?	-24%	26%[46.1 µM]	-27%	-6%[46.1 µM]	-11%
O=C(C[n+]1ccc(/C=C/c2c[nH]c3ccccc23)c2ccccc21)c1ccccc1	/	-4%	/	-14%	/	/
O=c1cc(N2CCOCC2)oc2c(-c3ccccc3)cccc12	/	?	0.32µM*!	-23%	-18%	-23%
COc1cc(C)cc(C(=O)C=Cc2ccccc2)c1O	37	-5%	?	-6%	-28%[46.1 µM]	32µM*
NC(=O)c1nsc(C(=O)N(c2ccc3c(c2)OCCO3)C(C(=O)NCC2CCCO2)c2ccc(F)cc2)c1N (configuration not stated)	-74*	3%	?	-13%	?	10%
